Data: the supplement of paper PMC6411743
± gives the standard deviation of the averaged measurements. The full data set covers some 6,200 targets. This sample favours those with the largest changes.

Compound: Nc1ncnc2c1ncn2[C@@H]1O[C@H](COP(=O)(O)OP(=O)(O)NP(=O)(O)O)[C@@H](O)[C@H]1O [adenylyl imidodiphosphate]
Assay: NP40-soluble protein abundance relative to vehicle (solubility fold change) (ratio); higher = more soluble protein in presence of AMP-PNP
Outline: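 Data come from three independent experiments in which Dounce-homogenised Jurkat crude lysate was treated at eight concentrations from 0.1 to 10 mM. Treatment ran 10 min at room temperature and then 3 min at 37 °C, after which 0.8% NP40 and benzonase were added for 60 min at 4 °C before ultracentrifugation. The supernatant underwent TMT labelling and LC-MS/MS, and vsn-normalised intensities were expressed as fold change against the detergent-processed vehicle in each replicate.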

UniProt Q8TEQ0, sequence (Q8TEQ0 whole entry): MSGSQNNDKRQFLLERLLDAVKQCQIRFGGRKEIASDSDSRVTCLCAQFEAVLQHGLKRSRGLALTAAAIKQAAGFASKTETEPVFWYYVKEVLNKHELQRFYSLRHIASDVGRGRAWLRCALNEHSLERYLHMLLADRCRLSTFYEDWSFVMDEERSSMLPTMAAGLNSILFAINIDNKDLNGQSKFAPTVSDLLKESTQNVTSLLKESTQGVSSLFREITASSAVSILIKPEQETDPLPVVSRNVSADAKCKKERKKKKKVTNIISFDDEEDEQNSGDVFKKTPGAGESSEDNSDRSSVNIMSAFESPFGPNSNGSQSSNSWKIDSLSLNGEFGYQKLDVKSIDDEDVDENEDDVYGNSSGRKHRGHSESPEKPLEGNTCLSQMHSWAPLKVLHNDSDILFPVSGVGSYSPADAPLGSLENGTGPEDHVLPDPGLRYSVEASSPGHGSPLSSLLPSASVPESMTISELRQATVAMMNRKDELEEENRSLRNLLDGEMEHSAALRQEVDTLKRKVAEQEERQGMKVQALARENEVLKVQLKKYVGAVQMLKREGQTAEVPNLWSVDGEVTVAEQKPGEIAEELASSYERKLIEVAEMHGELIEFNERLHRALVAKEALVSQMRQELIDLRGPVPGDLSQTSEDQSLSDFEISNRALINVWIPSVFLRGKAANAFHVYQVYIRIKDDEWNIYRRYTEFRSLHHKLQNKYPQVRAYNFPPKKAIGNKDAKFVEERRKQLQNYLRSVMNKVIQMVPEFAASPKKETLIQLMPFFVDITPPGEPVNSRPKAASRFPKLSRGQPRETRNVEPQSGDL
UniProt Q86W42, sequence (Q86W42 whole entry): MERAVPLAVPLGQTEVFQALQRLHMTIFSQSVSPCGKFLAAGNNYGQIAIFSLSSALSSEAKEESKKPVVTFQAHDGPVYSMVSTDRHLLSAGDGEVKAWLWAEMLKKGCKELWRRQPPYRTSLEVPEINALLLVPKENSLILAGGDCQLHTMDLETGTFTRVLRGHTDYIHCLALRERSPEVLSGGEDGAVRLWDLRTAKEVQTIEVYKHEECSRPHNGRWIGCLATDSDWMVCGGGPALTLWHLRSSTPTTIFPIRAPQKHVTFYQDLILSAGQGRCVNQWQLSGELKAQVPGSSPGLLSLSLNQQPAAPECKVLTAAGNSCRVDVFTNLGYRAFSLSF
UniProt Q86UE4, sequence (Q86UE4 whole entry): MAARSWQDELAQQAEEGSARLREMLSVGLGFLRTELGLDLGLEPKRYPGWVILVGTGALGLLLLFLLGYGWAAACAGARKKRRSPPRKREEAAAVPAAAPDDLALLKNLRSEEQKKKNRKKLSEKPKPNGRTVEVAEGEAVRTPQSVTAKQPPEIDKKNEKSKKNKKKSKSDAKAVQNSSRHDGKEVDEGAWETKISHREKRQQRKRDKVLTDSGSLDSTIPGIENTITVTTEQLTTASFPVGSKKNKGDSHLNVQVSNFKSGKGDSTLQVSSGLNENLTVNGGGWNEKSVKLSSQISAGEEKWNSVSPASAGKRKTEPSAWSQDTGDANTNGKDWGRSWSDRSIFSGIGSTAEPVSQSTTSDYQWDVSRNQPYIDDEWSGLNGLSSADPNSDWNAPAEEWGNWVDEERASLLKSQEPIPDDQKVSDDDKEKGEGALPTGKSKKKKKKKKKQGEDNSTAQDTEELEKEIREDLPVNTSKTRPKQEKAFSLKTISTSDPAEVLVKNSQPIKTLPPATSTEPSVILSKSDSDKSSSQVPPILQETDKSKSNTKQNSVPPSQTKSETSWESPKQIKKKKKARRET
UniProt Q5T3F8, sequence (Q5T3F8 whole entry, one chain of several): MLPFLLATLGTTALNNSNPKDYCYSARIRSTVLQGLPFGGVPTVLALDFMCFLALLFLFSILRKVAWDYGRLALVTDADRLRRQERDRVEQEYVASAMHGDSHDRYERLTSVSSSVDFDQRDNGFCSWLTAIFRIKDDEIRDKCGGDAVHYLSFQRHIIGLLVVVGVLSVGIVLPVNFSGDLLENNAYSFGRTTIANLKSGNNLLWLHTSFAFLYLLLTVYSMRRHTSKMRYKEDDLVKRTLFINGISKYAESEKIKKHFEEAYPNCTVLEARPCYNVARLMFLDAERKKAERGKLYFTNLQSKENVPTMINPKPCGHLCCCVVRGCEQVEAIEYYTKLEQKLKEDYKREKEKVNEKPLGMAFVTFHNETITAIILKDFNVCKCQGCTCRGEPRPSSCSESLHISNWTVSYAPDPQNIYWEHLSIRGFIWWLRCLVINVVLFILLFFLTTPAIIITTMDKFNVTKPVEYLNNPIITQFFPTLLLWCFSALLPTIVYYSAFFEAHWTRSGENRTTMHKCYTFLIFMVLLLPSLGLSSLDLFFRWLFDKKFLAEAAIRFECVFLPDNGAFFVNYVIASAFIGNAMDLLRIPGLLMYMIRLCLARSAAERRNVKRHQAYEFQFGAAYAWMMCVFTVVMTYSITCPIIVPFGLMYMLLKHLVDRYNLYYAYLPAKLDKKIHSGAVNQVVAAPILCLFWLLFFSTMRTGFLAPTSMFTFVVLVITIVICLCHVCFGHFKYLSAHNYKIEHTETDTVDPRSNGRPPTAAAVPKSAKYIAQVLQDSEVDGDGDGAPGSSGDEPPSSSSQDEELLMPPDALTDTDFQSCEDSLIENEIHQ
UniProt Q5XUX1, sequence (Q5XUX1 whole entry): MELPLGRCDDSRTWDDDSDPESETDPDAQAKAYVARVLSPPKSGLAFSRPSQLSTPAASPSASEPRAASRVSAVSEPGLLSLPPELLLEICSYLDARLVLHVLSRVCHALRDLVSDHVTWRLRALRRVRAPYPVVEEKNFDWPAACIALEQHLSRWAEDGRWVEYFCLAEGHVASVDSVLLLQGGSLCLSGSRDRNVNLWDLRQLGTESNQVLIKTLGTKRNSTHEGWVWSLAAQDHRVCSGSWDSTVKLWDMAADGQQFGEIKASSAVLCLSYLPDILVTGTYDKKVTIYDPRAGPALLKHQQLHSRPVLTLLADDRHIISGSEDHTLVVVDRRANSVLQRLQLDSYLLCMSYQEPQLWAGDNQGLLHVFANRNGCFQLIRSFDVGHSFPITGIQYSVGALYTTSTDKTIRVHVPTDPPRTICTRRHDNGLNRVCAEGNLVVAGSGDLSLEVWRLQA
UniProt Q8WZA0, sequence (Q8WZA0 whole entry): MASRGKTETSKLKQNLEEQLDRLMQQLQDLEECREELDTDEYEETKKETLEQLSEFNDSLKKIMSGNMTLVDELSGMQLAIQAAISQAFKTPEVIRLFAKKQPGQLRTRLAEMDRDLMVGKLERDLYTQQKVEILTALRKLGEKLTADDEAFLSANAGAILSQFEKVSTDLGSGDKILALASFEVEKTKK
UniProt Q5EBL8, sequence (Q5EBL8 whole entry): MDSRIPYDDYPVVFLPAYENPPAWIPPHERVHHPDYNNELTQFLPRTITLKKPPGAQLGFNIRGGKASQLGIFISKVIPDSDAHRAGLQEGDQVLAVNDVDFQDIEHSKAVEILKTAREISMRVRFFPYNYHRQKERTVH
UniProt Q96BP3, sequence (Q96BP3 whole entry): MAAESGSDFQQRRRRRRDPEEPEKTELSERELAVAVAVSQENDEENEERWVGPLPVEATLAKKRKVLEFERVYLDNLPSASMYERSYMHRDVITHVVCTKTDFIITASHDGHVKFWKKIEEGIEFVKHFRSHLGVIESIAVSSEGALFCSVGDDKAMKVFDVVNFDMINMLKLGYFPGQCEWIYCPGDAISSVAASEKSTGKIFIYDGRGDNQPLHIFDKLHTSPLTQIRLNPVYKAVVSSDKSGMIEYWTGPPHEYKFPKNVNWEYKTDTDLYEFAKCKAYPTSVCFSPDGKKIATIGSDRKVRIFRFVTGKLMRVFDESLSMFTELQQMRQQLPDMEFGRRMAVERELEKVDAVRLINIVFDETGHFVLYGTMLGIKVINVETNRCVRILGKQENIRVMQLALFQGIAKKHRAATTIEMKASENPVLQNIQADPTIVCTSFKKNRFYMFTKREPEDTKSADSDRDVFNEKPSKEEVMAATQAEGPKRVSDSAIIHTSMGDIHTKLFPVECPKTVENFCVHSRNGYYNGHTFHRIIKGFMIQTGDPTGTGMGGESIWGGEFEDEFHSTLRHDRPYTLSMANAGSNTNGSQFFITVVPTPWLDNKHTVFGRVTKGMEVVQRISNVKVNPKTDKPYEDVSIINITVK
UniProt Q15126, sequence (Q15126 whole entry): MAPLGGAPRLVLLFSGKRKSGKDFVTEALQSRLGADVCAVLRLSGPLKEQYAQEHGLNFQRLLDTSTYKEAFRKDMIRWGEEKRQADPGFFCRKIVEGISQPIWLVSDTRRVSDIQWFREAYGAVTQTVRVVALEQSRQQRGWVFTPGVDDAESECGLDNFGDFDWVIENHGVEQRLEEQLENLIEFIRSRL
UniProt Q8NCC3, sequence (Q8NCC3 whole entry): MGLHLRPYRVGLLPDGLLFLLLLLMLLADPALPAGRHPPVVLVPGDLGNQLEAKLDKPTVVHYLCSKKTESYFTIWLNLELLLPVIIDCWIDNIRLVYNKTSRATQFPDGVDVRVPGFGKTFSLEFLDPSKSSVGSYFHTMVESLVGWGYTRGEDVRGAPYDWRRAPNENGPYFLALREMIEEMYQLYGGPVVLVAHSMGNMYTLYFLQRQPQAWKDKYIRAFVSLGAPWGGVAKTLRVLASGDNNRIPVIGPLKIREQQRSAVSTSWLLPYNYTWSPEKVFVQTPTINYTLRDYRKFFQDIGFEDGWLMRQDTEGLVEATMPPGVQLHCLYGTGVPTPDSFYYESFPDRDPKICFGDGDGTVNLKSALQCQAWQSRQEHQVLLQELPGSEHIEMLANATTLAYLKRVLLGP
UniProt Q8WZ82, sequence (Q8WZ82 whole entry): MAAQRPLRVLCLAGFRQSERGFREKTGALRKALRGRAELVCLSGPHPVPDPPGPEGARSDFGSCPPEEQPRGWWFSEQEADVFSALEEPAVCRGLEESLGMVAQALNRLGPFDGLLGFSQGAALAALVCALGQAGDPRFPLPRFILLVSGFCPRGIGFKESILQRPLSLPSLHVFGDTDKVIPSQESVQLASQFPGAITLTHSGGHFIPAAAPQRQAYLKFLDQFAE

Target	NP40-soluble protein abundance (concentration: 1mM)	NP40-soluble protein abundance (concentration: 2mM)	NP40-soluble protein abundance (concentration: 4mM)	NP40-soluble protein abundance (concentration: 6mM)	NP40-soluble protein abundance (concentration: 8mM)	NP40-soluble protein abundance (concentration: 10mM)
PSME4 (UniProt Q14997)	0.9678 ± 0.0088	0.905 ± 0.072	0.968 ± 0.045	0.884 ± 0.075	0.925 ± 0.11	0.884 ± 0.11
PDCL (UniProt Q13371)	0.966 ± 0.026	0.973 ± 0.039	0.969 ± 0.056	0.932 ± 0.062	0.938 ± 0.083	0.928 ± 0.082
EIF3A (UniProt Q14152)	1.05 ± 0.029	1.08 ± 0.044	1.12 ± 0.087	1.19 ± 0.12	1.25 ± 0.12	1.38 ± 0.19
UniProt Q14677|Q14677-2|Q14677-3	0.999 ± 0.026	1.03 ± 0.069	0.983 ± 0.052	1 ± 0.026	0.974 ± 0.03	1.03 ± 0.043
UniProt Q684P5-2|Q684P5-3|Q684P5	1 ± 0.035	1 ± 0.024	0.997 ± 0.051	0.977 ± 0.029	0.963 ± 0.048	0.968 ± 0.026
Q5THR1|Q9H5Z1|Q9H5Z1-2|F2Z2Z2 (UniProt Q9H5Z1)	1.02 ± 0.061	0.96808 ± 0.00094	1.01 ± 0.011	0.987 ± 0.024	0.991 ± 0.022	0.997 ± 0.023
EMG1 (UniProt Q92979)	1.01 ± 0.03	1 ± 0.014	1.12 ± 0.087	1.19 ± 0.071	1.24 ± 0.096	1.26 ± 0.1
UniProt Q6P6C2|Q6P6C2-1	1.15 ± 0.065	1.17 ± 0.036	1.22 ± 0.07	1.24 ± 0.13	1.3 ± 0.13	1.33 ± 0.11
UniProt Q8TB61|Q8TB61-2|Q8TB61-3	0.968 ± 0.041	0.969 ± 0.045	0.965 ± 0.045	0.953 ± 0.034	0.951 ± 0.042	0.989 ± 0.019
NUBPL (UniProt Q8TB37)	1 ± 0.045	1.01 ± 0.057	1.02 ± 0.05	1.06 ± 0.092	1.03 ± 0.092	1.05 ± 0.076
UniProt Q7L0J3|Q7L0J3-2	1 ± 0.032	1.05 ± 0.072	1.03 ± 0.031	1.02 ± 0.025	1.03 ± 0.033	1.02 ± 0.028
LRRC59 (UniProt Q96AG4)	1.11 ± 0.048	1.32 ± 0.3	1.13 ± 0.089	1.15 ± 0.028	1.12 ± 0.052	1.19 ± 0.13
ITPK1 (UniProt Q13572)	1.019 ± 0.0014	1.035 ± 0.0039	1.01 ± 0.014	0.992 ± 0.025	1.02 ± 0.04	0.9738 ± 0.0084
ANKRD13A (UniProt Q8IZ07)	0.985 ± 0.017	0.981 ± 0.013	1.04 ± 0.029	1.06 ± 0.061	1.04 ± 0.03	1.08 ± 0.047
PMVK (UniProt Q15126)	0.948 ± 0.0098	0.931 ± 0.018	0.973 ± 0.045	1.04 ± 0.07	1.04 ± 0.061	1.02 ± 0.052
ABHD11 (UniProt Q8NFV4)	1.02 ± 0.035	1.046 ± 0.0096	1.04 ± 0.023	0.995 ± 0.028	1 ± 0.02	1.01 ± 0.048
UniProt Q15390|H0YBZ4|Q15390-2	1.008 ± 0.0075	1.05 ± 0.071	1.01 ± 0.02	1 ± 0.011	0.9719 ± 0.0073	0.989 ± 0.021
UniProt Q15006	0.984 ± 0.018	0.9532 ± 0.0062	0.975 ± 0.044	0.989 ± 0.049	1.02 ± 0.028	1.02 ± 0.013
UniProt Q5XUX1|Q5XUX1-3|Q5XUX1-2	0.986 ± 0.017	0.96 ± 0.042	0.976 ± 0.026	0.993 ± 0.021	0.982 ± 0.024	0.969 ± 0.028
THOC5 (UniProt Q13769)	1.36 ± 0.17	1.42 ± 0.23	1.65 ± 0.35	1.84 ± 0.54	2.03 ± 0.65	2.16 ± 0.88

Target	NP40-soluble protein abundance (concentration: 1mM)	NP40-soluble protein abundance (concentration: 2mM)	NP40-soluble protein abundance (concentration: 4mM)	NP40-soluble protein abundance (concentration: 6mM)	NP40-soluble protein abundance (concentration: 8mM)	NP40-soluble protein abundance (concentration: 10mM)
KBTBD7 (UniProt Q8WVZ9)	0.977 ± 0.014	0.9633 ± 0.004	0.959 ± 0.025	0.987 ± 0.01	1.03 ± 0.018	0.988 ± 0.03
UniProt Q8IXQ5|Q8IXQ5-2|Q8IXQ5-5	0.984 ± 0.042	0.979 ± 0.018	0.974 ± 0.029	0.9744 ± 0.0094	0.983 ± 0.044	0.9769 ± 0.0044
UniProt Q5EBL8|Q5EBL8-2	1 ± 0.011	1.02 ± 0.023	0.9905 ± 0.0052	1 ± 0.025	1.02 ± 0.03	1.017 ± 0.0054
DTX3L (UniProt Q8TDB6)	1.03 ± 0.02	1.01 ± 0.024	1.04 ± 0.059	0.994 ± 0.03	0.996 ± 0.038	0.993 ± 0.022
USP34 (UniProt Q70CQ2)	0.958 ± 0.032	0.925 ± 0.044	0.955 ± 0.026	0.885 ± 0.021	0.877 ± 0.033	0.873 ± 0.014
UniProt Q5FWF5	1.01 ± 0.012	1.012 ± 0.0086	1 ± 0.026	1.04 ± 0.035	1.029 ± 7.1e-05	1.06 ± 0.023
NUP210 (UniProt Q8TEM1)	0.992 ± 0.025	0.952 ± 0.025	0.975 ± 0.021	0.972 ± 0.037	1.01 ± 0.029	0.986 ± 0.044
UniProt Q14156|Q14156-2	0.9764 ± 0.0041	0.961 ± 0.041	0.9737 ± 0.0064	0.952 ± 0.023	0.973 ± 0.015	0.953 ± 0.018
UniProt Q7L4P6|Q7L4P6-2	1.21 ± 0.13	1.37 ± 0.095	1.2 ± 0.15	1.14 ± 0.16	1.03 ± 0.043	1.23 ± 0.19
UniProt Q6ZRI6|Q6ZRI6-2|H3BMJ2	0.9914 ± 0.0011	1.01 ± 0.044	1.01 ± 0.018	0.992 ± 0.029	1 ± 0.018	0.99766 ± 5.3e-05
MDC1 (UniProt Q14676)	1.13 ± 0.032	1.31 ± 0.086	1.49 ± 0.12	1.86 ± 0.28	2.04 ± 0.41	2.34 ± 0.53
UniProt Q86W42|Q86W42-2	1.17 ± 0.087	1.25 ± 0.065	1.36 ± 0.11	1.49 ± 0.1	1.65 ± 0.18	1.67 ± 0.27
UniProt Q86YS7	0.973 ± 0.015	0.97 ± 0.016	0.982 ± 0.017	0.942 ± 0.012	0.919 ± 0.015	0.948 ± 0.018
MTDH (UniProt Q86UE4)	1.13 ± 0.046	1.3 ± 0.16	1.32 ± 0.073	1.46 ± 0.2	1.47 ± 0.17	1.58 ± 0.17
UniProt Q969T7|Q969T7-2	0.981 ± 0.054	0.95 ± 0.043	0.999 ± 0.029	0.966 ± 0.025	0.96 ± 0.042	0.963 ± 0.046
TTC37 (UniProt Q6PGP7)	0.822 ± 0.084	0.793 ± 0.14	0.791 ± 0.11	0.768 ± 0.077	0.761 ± 0.078	0.76 ± 0.079
UniProt Q6IAA8|F5GX19|F5H3Y3|F5H479|H0YFI1	1.02 ± 0.025	1.04 ± 0.028	1.04 ± 0.047	0.992 ± 0.051	0.975 ± 0.017	0.966 ± 0.035
OVCA2 (UniProt Q8WZ82)	1.01 ± 0.018	0.992 ± 0.052	1.01 ± 0.062	0.981 ± 0.018	1.01 ± 0.041	0.999 ± 0.03
UniProt Q8WZA0|Q8WZA0-2	0.969 ± 0.052	0.957 ± 0.0098	0.928 ± 0.059	0.912 ± 0.044	0.921 ± 0.034	0.859 ± 0.054
EPM2AIP1 (UniProt Q7L775)	0.961 ± 0.015	0.94 ± 0.032	0.96 ± 0.025	0.947 ± 0.028	0.9617 ± 0.0055	0.958 ± 0.041

Target	NP40-soluble protein abundance (concentration: 1mM)	NP40-soluble protein abundance (concentration: 2mM)	NP40-soluble protein abundance (concentration: 4mM)	NP40-soluble protein abundance (concentration: 6mM)	NP40-soluble protein abundance (concentration: 8mM)	NP40-soluble protein abundance (concentration: 10mM)
UniProt Q86VR2	0.989 ± 0.0052	0.966 ± 0.024	0.977 ± 0.025	0.976 ± 0.015	0.9994 ± 0.002	0.952 ± 0.01
ERCC6L (UniProt Q2NKX8)	0.998 ± 0.022	1.01 ± 0.036	0.993 ± 0.04	0.95 ± 0.032	0.942 ± 0.045	0.949 ± 0.064
TBRG4 (UniProt Q969Z0)	0.984 ± 0.03	0.953 ± 0.033	0.955 ± 0.012	0.959 ± 0.028	0.941 ± 0.022	0.935 ± 0.054
LEO1 (UniProt Q8WVC0)	1.025 ± 0.006	1.04 ± 0.062	1.01 ± 0.029	1.02 ± 0.03	0.997 ± 0.016	1.02 ± 0.024
RHOT2 (UniProt Q8IXI1)	1.02 ± 0.021	1 ± 0.073	1.02 ± 0.03	0.9999 ± 0.006	1.004 ± 0.01	1.02 ± 0.034
KBTBD8 (UniProt Q8NFY9)	0.953 ± 0.046	0.944 ± 0.043	0.955 ± 0.035	0.976 ± 0.018	0.973 ± 0.02	0.965 ± 0.025
EIF4EBP1 (UniProt Q13541)	0.949 ± 0.016	1.032 ± 0.008	0.998 ± 0.1	0.9563 ± 0.0018	0.961 ± 0.059	0.96 ± 0.047
NONO (UniProt Q15233)	1.09 ± 0.048	1.17 ± 0.064	1.22 ± 0.056	1.39 ± 0.12	1.45 ± 0.15	1.56 ± 0.18
UniProt Q5T3F8|H3BLW6	1 ± 0.052	1.06 ± 0.1	1.01 ± 0.038	1.01 ± 0.019	0.985 ± 0.042	1.01 ± 0.049
PLA2G15 (UniProt Q8NCC3)	0.991 ± 0.013	0.975 ± 0.013	1.02 ± 0.03	0.986 ± 0.029	0.9922 ± 0.0084	0.979 ± 0.021
CBLL1 (UniProt Q75N03)	1 ± 0.01	1.04 ± 0.022	1.03 ± 0.045	0.995 ± 0.015	0.976 ± 0.014	0.985 ± 0.016
UniProt Q8IYB5-2|Q8IYB5-3	0.988 ± 0.028	0.986 ± 0.011	1.01 ± 0.031	0.995 ± 0.038	0.995 ± 0.025	1.01 ± 0.015
HP1BP3 (UniProt Q5SSJ5)	0.963 ± 0.042	1.06 ± 0.063	1.03 ± 0.065	1.16 ± 0.017	1.18 ± 0.069	1.39 ± 0.15
UniProt Q8TEQ0|Q8TEQ0-2	1.02 ± 0.035	1.03 ± 0.047	1.01 ± 0.029	0.98 ± 0.054	0.969 ± 0.017	0.953 ± 0.021
CCDC6 (UniProt Q16204)	0.993 ± 0.023	1.06 ± 0.037	0.979 ± 0.041	0.957 ± 0.024	0.9475 ± 0.0034	0.916 ± 0.027
DNAJB14 (UniProt Q8TBM8)	0.975 ± 0.025	0.987 ± 0.066	0.971 ± 0.028	0.953 ± 0.039	0.952 ± 0.035	0.947 ± 0.035
UniProt Q6PI47	0.873 ± 0.06	0.905 ± 0.046	0.947 ± 0.051	1 ± 0.023	1.08 ± 0.047	1.1 ± 0.064
PPWD1 (UniProt Q96BP3)	0.984 ± 0.013	0.933 ± 0.087	1 ± 0.06	1.01 ± 0.037	1.04 ± 0.042	1.02 ± 0.036
UniProt Q8TEX9|Q8TEX9-2	1.01 ± 0.026	0.974 ± 0.059	0.99 ± 0.017	0.9956 ± 0.0059	1.007 ± 0.0054	0.981 ± 0.025
CMIP (UniProt Q8IY22)	0.986 ± 0.047	0.964 ± 0.031	0.942 ± 0.029	0.958 ± 0.046	0.935 ± 0.022	0.923 ± 0.043
